TDP1 cell CPT = qHTS for Inhibitors of human tyrosyl-DNA phosphodiesterase 1 (TDP1): qHTS in cells in presence of CPT; chicken DT40 Tdp1-/-;hTDP1 cells + 20 nM CPT, ATP luminescence, 48 h; 12% of 420,000 active; AID 686979, 2013; Potency, µM (doses to about 46.2 µM), actives largely listed as inhibitors; also: nearly all actives have a fitted effect of over 55% in size
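Cell growth measured by CellTiter-Glo luminescence after a minimum 48 h, 37 C compound exposure with 20 nM CPT in Tdp1-knockout DT40 cells stably expressing hTDP1, seeded 400/well; qHTS titration format.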
IL-1B inflam inh = qHTS for Inhibitors of Inflammasome Signaling: IL-1-beta AlphaLISA Primary Screen; THP-1 LPS/ATP IL-1B secretion, AlphaLISA, 16 h; hits give low values; activity change, % at 57.5 µM; 4.7% of 360,000 active; in the data active = activity change below about -50%; inconclusive = mostly about -30% to -49%
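Secreted IL-1B measured by AlphaLISA bead assay after 16 h compound exposure of THP-1 cells; compounds (final up to 57.5 uM) added 1 h before LPS (250 ng/mL) and ATP (1.25 mM) stimulation; lower signal means less secretion.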
uPA surface inh = qHTS for Inhibitors of Cell Surface uPA Generation | AID 540303, 2011 | Potency, µM (highest dose often 38.3 µM), actives largely listed as inhibitors | 0.31% of 330,000 active | cell surface uPA generation assay, qHTS; active = well fitted inhibition curve with a large enough effect; inconclusive = small, poorly fitted or top-dose-only effect; inactive = no such curve, though single readings can be large or run the other way; tested in mouse RAW 264.7 cells; also: nearly all actives have a fitted effect of over 55% in size
HT1080 IDH1KD tx = qHTS for induction of synthetic lethality in tumor cells producing 2HG: qHTS for the HT-1080-IDH1KD cell line. HT-1080 IDH1 knockdown viability, ATP luminescence, 48 h. Potency, µM (highest dose often 46.1 µM), most hits filed as cytotoxic. 2% of 360,000 active
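% activity derives from luminescence (CellTiter-Glo), normalised to DMSO and no-cell wells. HT-1080-IDH1KD cells, 750/well, had 48 h compound exposure at 37 °C.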
HT1080NT lethal = qHTS for induction of synthetic lethality in tumor cells producing 2HG: qHTS for the HT-1080-NT fibrosarcoma cell line. HT-1080-NT fibrosarcoma viability, CellTiter-Glo ATP luminescence, 48 h. Potency, µM (top dose mostly 46.1 µM), most hits filed as cytotoxic. 1.6% of 360,000 active;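 also: NT is the 2HG producing partner of a matched IDH1 knockdown line; nearly all actives have a fitted effect of over 55% in size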
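Luminescent CellTiter-Glo readout after 48 hours of compound exposure at 37 degrees C defined viability of HT-1080-NT cells. Activity was normalized to DMSO wells and cell-free media wells; concentration-response curves were fitted and assigned curve classes.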
TDP1 cell noCPT = qHTS for Inhibitors of human tyrosyl-DNA phosphodiesterase 1 (TDP1): qHTS in cells in absence of CPT; DT40 Tdp1-/- hTDP1 cells, no CPT, ATP luminescence, 48 h; Potency, µM (top dose mostly 46.2 µM), actives largely listed as inhibitors; 15% of 420,000 active; AID 686978, 2013; also: nearly all actives have a fitted effect of over 55% in size
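Compound effects on proliferation are scored in DT40 Tdp1-/-;hTDP1 cells in the absence of CPT. ATP levels (CellTiter-Glo luminescence) are recorded after a ≥48 hr, 37 °C incubation.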
Large screens that a line does not name were inactive. Shown are actives, neighbours in structure and some others; about 19% of the full set was active somewhere. Unless noted, calls follow the shape of the dose curve; as a rule, active = well fitted curve in the direction sought with a large enough effect; inconclusive = small, poorly fitted or top-dose-only effect, or another doubt; inactive = no such curve, though single readings can be large; an effect the other way counts as inactive or inconclusive.

CCc1nc2c(OCCn3cccc3)cccn2c1N(C)C(=O)C1CC1	TDP1 cell noCPT inconclusive (no result: uPA surface inh)
CCOC(=O)c1ccc(NC(=O)NC2=NCCS2)cc1	HT1080 IDH1KD tx 2.3µM, HT1080NT lethal 2.6µM, TDP1 cell noCPT inconclusive (no result: uPA surface inh)
COc1ccc(NC(=O)N(C)C[C@H]2Oc3ccc(NC(=O)CCN4CCOCC4)cc3C(=O)N([C@H](C)CO)C[C@@H]2C)cc1	none
Cc1noc(C(=O)N2CC3(C)CC2CC(C)(C)C3)c1Cl (stereo not drawn)	TDP1 cell CPT inconclusive, TDP1 cell noCPT 18.4µM
Cn1c(=O)cc(OCC(=O)N2CCN(c3cccc(C(F)(F)F)c3)CC2)c2ccccc21	TDP1 cell CPT 21µM, TDP1 cell noCPT 15µM (no result: uPA surface inh)
COc1ccc(F)cc1C1=CC(=O)C[C@H](c2ccc3c(c2)OCO3)C1	TDP1 cell CPT 9.2µM, uPA surface inh inconclusive, HT1080 IDH1KD tx inconclusive, HT1080NT lethal inconclusive, TDP1 cell noCPT 13µM
Cc1cccc(NC(=O)c2ccc(OCC3CCCO3)cc2)c1C (stereo not drawn)	none
Cc1cc2ccccn2c1C(=O)c1ccc([N+](=O)[O-])o1	TDP1 cell CPT 23µM, IL-1B inflam inh -99, HT1080 IDH1KD tx 16µM, HT1080NT lethal inconclusive, TDP1 cell noCPT 18µM
C[C@@H]1CN([C@H](C)CO)C(=O)CCCn2nncc2CO[C@H]1CN(C)Cc1ccc(-c2ccccc2)cc1	TDP1 cell CPT inconclusive, TDP1 cell noCPT inconclusive (no result: uPA surface inh)
COc1cc2[nH]c3c(Cl)ncnc3c2cc1OC	TDP1 cell CPT inconclusive, IL-1B inflam inh -61.1, uPA surface inh inconclusive, TDP1 cell noCPT 20.6µM
COc1ccc(NC(=O)c2cc3ccccc3o2)cc1S(=O)(=O)N1CCCCC1	TDP1 cell CPT inconclusive, TDP1 cell noCPT inconclusive
COc1ccc(C(CNC(=O)c2ccc(S(=O)(=O)Nc3ccc(F)cc3)cc2)N(C)C)cc1 (stereo not drawn)	TDP1 cell CPT 16µM, HT1080 IDH1KD tx inconclusive, HT1080NT lethal inconclusive, TDP1 cell noCPT 23µM
CCCC(=O)Nc1ccc(NC(=O)CCc2ccccc2)cn1	TDP1 cell CPT 16µM, TDP1 cell noCPT 16µM
O=C(CCl)N(c1ccccc1)c1c[nH]c2ccccc12	TDP1 cell CPT 2.3µM, IL-1B inflam inh -100, HT1080 IDH1KD tx 6.5µM, HT1080NT lethal inconclusive, TDP1 cell noCPT 2.9µM
CCNc1ncc2nc(C)c(=O)n(C)c2n1	none (no result: IL-1B inflam inh, uPA surface inh, HT1080 IDH1KD tx, HT1080NT lethal)
Cc1ccc2[nH]c(=O)c(CN(CCCN(C)C)C(=S)NCCc3ccccc3)cc2c1	TDP1 cell CPT inconclusive, IL-1B inflam inh -67, HT1080 IDH1KD tx 18µM, HT1080NT lethal 18µM, TDP1 cell noCPT inconclusive
CC(C)C[C@H]1CNC(=S)N1C[C@H]1CCCN1C[C@H](Cc1ccccc1)N1C[C@H](Cc2ccc(O)cc2)N(CC2CCCCC2)C1=S	TDP1 cell CPT 16µM, IL-1B inflam inh inconclusive, HT1080 IDH1KD tx 16µM, HT1080NT lethal 15µM, TDP1 cell noCPT 23µM (no result: uPA surface inh)
CCC(CC)CN1C(N(C)C)=NC[C@@H]1CC(C)C	TDP1 cell CPT 16µM, uPA surface inh inconclusive, TDP1 cell noCPT 18µM
CC(C)c1cc(Cn2c3ccccc3c(=O)n2C(C)Cn2cc(-c3ccccc3)nn2)on1 (stereo not drawn)	TDP1 cell noCPT inconclusive (no result: uPA surface inh)
O=C(Cc1ccc(Cl)cc1)c1c(O)cc(O)cc1O	none (no result: IL-1B inflam inh, uPA surface inh, HT1080 IDH1KD tx, HT1080NT lethal)
Nc1cccc2cccc([N+](=O)[O-])c12	none
C[N+](C)(C)CC(O)CC(=O)[O-] (stereo not drawn)	none (no result: IL-1B inflam inh, uPA surface inh, HT1080 IDH1KD tx, HT1080NT lethal)
CSc1ccc(/C=C/c2ccc3cccc(O)c3n2)cc1	TDP1 cell CPT 16µM, HT1080 IDH1KD tx inconclusive, HT1080NT lethal inconclusive, TDP1 cell noCPT 21µM
C[C@H](NC(=O)OC(C)(C)C)C(=O)NCC1CCC(C(=O)N[C@@H](Cc2ccccc2)C(=O)O)CC1 (stereo partly drawn)	none
O=C(Nc1ccc(F)cc1)N1CCN(c2ccc3nnc(-c4ccc(F)cc4)n3n2)CC1	TDP1 cell CPT inconclusive, HT1080 IDH1KD tx inconclusive, HT1080NT lethal inconclusive, TDP1 cell noCPT inconclusive
CCOc1ccc(NC(=O)c2ccc(OCC3CCCO3)cc2)cc1S(=O)(=O)N(CC)CC (stereo not drawn)	HT1080 IDH1KD tx inconclusive, TDP1 cell noCPT inconclusive
COc1cc(-c2nnc(COC(=O)C3c4ccccc4Oc4ccccc43)o2)cc(OC)c1OC	TDP1 cell CPT inconclusive, TDP1 cell noCPT inconclusive
